Measured values: PubChem BioAssay (NCI)
Compounds without any hit were thinned out: in the full panel of roughly 79,000, 15% have a hit. Rule as the data show it: active = growth inhibition above about 70%; inactive = the rest.

Assays:
[1] = NCI Yeast Anticancer Drug Screen. Data for the rad50 strain (AID 155);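 also: 0% = growth of vehicle-only cultures of the same strain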; conditions: S. cerevisiae rad50 strain growth inhibition; at 50.0 µM; hits give high values
How it was run: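 Yeast carrying a defined DNA repair defect were exposed to test compounds, and growth was compared with vehicle-treated controls to give percent inhibition.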

[2] = NCI Yeast Anticancer Drug Screen. Data for the mec2-1 strain (AID 157); conditions: S. cerevisiae mec2-1 strain, at 50.0 µM, hits give high values
How it was run: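 Mutant yeast (mec2-1) grown with compound; growth inhibition relative to vehicle control reported.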

[3] = NCI Yeast Anticancer Drug Screen. Data for the sgs1 mgt1 strain (AID 161);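 also: 0% = growth of cultures given vehicle only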; conditions: S. cerevisiae sgs1 mgt1 strain, at 50.0 µM, hits give high values
How it was run: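 Yeast cells carrying a defined DNA-repair defect were exposed to test compounds. Growth inhibition was measured relative to vehicle-treated controls.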

[4] = NCI Yeast Anticancer Drug Screen. Data for the cln2 rad14 strain (AID 165);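 also: 0% = growth equal to vehicle treated cultures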; conditions: S. cerevisiae cln2 rad14 strain, at 50.0 µM, hits give high values
How it was run: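 Readout is yeast growth inhibition versus vehicle-treated controls, using a strain with cln2 and rad14 alterations exposed to compound.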

[5] = NCI Yeast Anticancer Drug Screen. Data for the bub3 strain (AID 167); conditions: S. cerevisiae bub3 mutant strain, at 50.0 µM, hits give high values
How it was run: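 Compounds were applied to a genetically altered yeast strain carrying a cell-cycle control defect. Growth inhibition was scored against vehicle-treated controls.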

[6] = NCI Yeast Anticancer Drug Screen. Data for the mlh1 rad18 strain (AID 175); conditions: S. cerevisiae mlh1 rad18 strain growth inhibition; at 50.0 µM; hits give high values
How it was run: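 Genetically defined yeast (DNA repair-deficient) exposed to compounds; growth inhibition determined relative to vehicle.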

Measured: growth inhibition

COC1OC(C(COC(=O)c2ccccc2)OC(=O)c2ccccc2)C(OC(=O)c2ccccc2)C1OS(C)(=O)=O (stereo unspecified)
inactive: [1] 5.35% | [2] -2.55% | [3] 28.8% | [4] 28.4% | [5] -0.1% | [6] 11.6%

Cc1cc(C)c(C#N)c(NN)n1
inactive: [1] -5.35% | [2] -2.8% | [3] 11.1% | [4] 12.2% | [5] -0.5% | [6] -1.05%

CCCCCCCCCC(=O)N/N=C/c1cccs1
inactive: [1] 0.95% | [2] 24.2% | [3] 3.9% | [4] -12.7% | [5] 35.8% | [6] 15.3%

CCCc1sc(NC(C)=O)nc1-c1ccccc1
inactive: [1] 1.2% | [2] 5.85% | [3] 15.2% | [4] 29.3% | [5] -9.7% | [6] 10.2%

C/C(CC(=O)Nc1cccc([N+](=O)[O-])c1)=N\NC(=O)CC#N
inactive: [1] -3.45% | [2] -13.3% | [3] 0.55% | [4] 12.1% | [5] -8.45% | [6] 2.35%

Cc1cc(Cl)ccc1OCCCC(=O)NC(Cc1ccccc1)C(=O)O (stereo unspecified)
inactive: [1] 4.85% | [2] 8.95% | [3] -2.15% | [4] 27.5% | [5] -4.2% | [6] 0%

O=Cc1cc2c(cc1-c1cc3c(cc1C=O)OCO3)OCO2
inactive: [1] -3.4% | [2] 8.25% | [3] 6.6% | [4] 9.85% | [5] 13.1% | [6] 0.75%

Cc1cn(CCCn2cnc3c(=O)[nH]cnc32)c(=O)[nH]c1=O
inactive: [1] -13.1% | [2] -22.1% | [3] -16.7% | [4] -3.15% | [5] -21.6% | [6] -3.25%

COC(=O)C1C(O)C(C)C(OC(C)=O)C(C)/C=C\C=C(C)C(=O)Nc2c(C)c(OC(C)=O)c3c(c2O)C(=O)C(C)=C2OCOC(=C23)C(C)=CC(C)(O)C(O)C(C)C1O (stereo unspecified)
inactive: [1] 3.25% | [2] -18.8% | [3] 15.7% | [4] 3.35% | [5] 26.8% | [6] 20.9%

O=[N+]([O-])c1ccc(Sc2ccc([N+](=O)[O-])cc2)cc1
inactive: [1] 2.35% | [2] 1.45% | [3] 8% | [4] 22.6% | [5] -0.1% | [6] 11.3%

CC1COC(c2cc3c(cc2Cl)OCO3)O1 (stereo unspecified)
inactive: [1] -12.4% | [2] -2.4% | [3] -20.3% | [4] -10.9% | [5] -26.6% | [6] -0.4%

OCCc1nccnn1
inactive: [1] -2.65% | [2] 5.8% | [3] 1.9% | [4] -1.35% | [5] 4.65% | [6] -3.6%

O=S(=O)(c1ccccc1)C1C2CCC(O2)C1S(=O)(=O)c1ccccc1 (stereo unspecified)
inactive: [1] 19.4% | [2] 7.8% | [3] 15.7% | [4] 30.9% | [5] 29.6% | [6] 10.1%

Cn1cnc([N+](=O)[O-])c1Sc1nnc(C(F)(F)F)n1C
inactive: [1] -7.6% | [2] -6.95% | [3] -9.65% | [4] 7.5% | [5] 3.6% | [6] -6.95%

Cc1cc2c(=O)n(-c3ccc(F)cc3)c(C)nc2c(C(=O)O)c1C
inactive: [1] -11.3% | [2] -8.75% | [3] -0.6% | [4] 10% | [5] -14.6% | [6] 9.55%

CCOc1c(N=Nc2ccc(Br)cc2)c(C)nn1C(N)=S
inactive: [1] -4.5% | [2] 33.9% | [3] 26.1% | [4] -0.3% | [5] 31.2% | [6] 45%

CCOC(=O)C1=NNC(=O)C1
inactive: [1] 4.4% | [2] -2.95% | [3] 2.35% | [4] 9.85% | [5] -0.3% | [6] 4.75%

CN(c1ccccc1)c1ccc([N+](=O)[O-])cc1[N+](=O)[O-]
inactive: [1] 7.4% | [2] -1.3% | [3] -8% | [4] 3.25% | [5] 0.8% | [6] -11.9%

COc1c(NC(=O)c2cccc(C(=O)Nc3cccc([N+](=O)[O-])c3OC)c2)cccc1[N+](=O)[O-]
inactive: [1] -30.6% | [2] -15.8% | [3] -19.9% | [4] -49.1% | [5] -0.7% | [6] -15.5%

COc1c(OC(C)=O)c(Cl)cc(C=O)c1[N+](=O)[O-]
inactive: [1] 47.1% | [2] 28.7% | [3] 30.1% | [4] 22.1% | [5] 22% | [6] 62.5%

O=C(O)CCC1COc2ccccc2O1 (stereo unspecified)
inactive: [1] -12.2% | [2] -8.35% | [3] 0.8% | [4] -9.5% | [5] -14% | [6] -9.35%

Cc1cc(N(CCC#N)CCC#N)ccc1/C=C1N=C(/C=C/c2ccccc2)N(c2ccc(S(N)(=O)=O)cc2)C\1=O
inactive: [1] 0.75% | [2] -0.2% | [3] -18.8% | [4] 0.6% | [5] -21.1% | [6] -3.9%

N#CCCn1c2ccccc2c2ccccc21
inactive: [1] -6.45% | [2] 27.5% | [3] 2.95% | [4] 26.5% | [5] -1.65% | [6] -0.5%

O=S(=O)(O)c1cccc(/C(=N\Nc2ccccn2)c2ccccn2)c1
inactive: [1] 44% | [2] 25.9% | [3] 59.8% | [4] 40.5% | [5] 51.5% | [6] 45.4%

S=C=NC12CC3CC(CC(C3)C1)C2
inactive: [1] -2% | [2] 0.6% | [3] 0.65% | [4] 15.1% | [5] -4.05% | [6] -15.5%

Fc1cc(Cl)c(F)cc1Cl
inactive: [1] -18% | [2] -17.8% | [3] -18.2% | [4] -27.3% | [5] -12.4% | [6] -27.4%

N#CC(C(=O)C(N)=O)c1nc2ccccc2s1 (stereo unspecified)
inactive: [1] 20.2% | [2] 9.45% | [3] 19.4% | [4] 5.8% | [5] -9.5% | [6] 2.25%

CCC(=O)Nc1cccc([N+](=O)[O-])c1OC
inactive: [1] -5.35% | [2] 23.4% | [3] -7.45% | [4] -52.2% | [5] 9.15% | [6] -15.2%

O=C1c2ccccc2C(=O)c2c1oc1c2ccc2ccccc21
inactive: [1] -8.15% | [2] 7% | [3] -4.35% | [4] -16.1% | [5] -5.25% | [6] 8.5%

CCCC/C=C/C1C=CC(CCCCCCCC(=O)OCC)C(C(=O)OCC)C1 (stereo unspecified) (tested in a mixture with another compound)
inactive: [1] 21% | [2] 8.75% | [3] 20% | [4] 17.4% | [5] 2.2% | [6] -13.4%

CCCCCC(CCCCC)c1ccccn1
inactive: [1] -14.3% | [2] -11.4% | [3] 3.95% | [4] 22.4% | [5] 26.9% | [6] 4.1%

Cc1ccc(I)c(C)c1
inactive: [1] -40% | [2] -10% | [3] -39.4% | [4] -3.6% | [5] -1.15% | [6] -7.3%

COc1nc(NC2OCC(OC(C)=O)C(OC(C)=O)C2OC(C)=O)c(N=C(C)C(C)=O)c(=O)n1C (stereo unspecified)
inactive: [1] 30.4% | [2] 21.6% | [3] 13.4% | [4] 17.7% | [5] -1.35% | [6] 8.4%

COc1cc(O)c2c(c1)Cc1cc(C)cc(O)c1C2=O
inactive: [1] 10.2% | [2] -1% | [3] 6.2% | [4] 22.5% | [5] 16.6% | [6] 1.65%

NNC(=O)C(=O)N/N=C1/CCCC1C(=O)CCC(=O)Nc1ccc(Cl)cc1 (stereo unspecified)
inactive: [1] -4% | [2] -14.2% | [3] 0% | [4] -0.2% | [5] 0.3% | [6] -6.9%

O=c1c2ccccc2nc(-c2ccccc2)n1/N=C/c1ccccc1O
inactive: [1] 1.15% | [2] 38.8% | [3] 34.6% | [4] -5.65% | [5] 32.9% | [6] 27.1%

Nc1ccn(CCOC(=O)c2ccccc2)c(=O)n1
inactive: [1] -2% | [2] -28% | [3] -14.7% | [4] -6.05% | [5] 31.2% | [6] 15.5%

CC(=O)OCC(=O)C1(O)CCC2C3CCC4CC(=O)CCC4(C)C3C(=O)CC21C (stereo unspecified)
inactive: [1] -3.65% | [2] -5.65% | [3] -11.8% | [4] 20.2% | [5] 3.7% | [6] 9.4%

CCOc1ccc2ccccc2c1N
inactive: [1] 44% | [2] 15.4% | [3] 24.3% | [4] 4.8% | [5] 51.7% | [6] 46.7%

CC12CCC(=O)C=C1CCC1C2CCC2(C)C(C(=O)Cn3c(=O)cc[nH]c3=O)CCC12 (stereo unspecified)
inactive: [1] 1.2% | [2] -3.7% | [3] -0.5% | [4] 15.8% | [5] -1.35% | [6] 1.85%

COC(=O)Nc1ccc(NC(=O)c2cscn2)c(NC(=O)OC)n1
inactive: [1] 1.55% | [2] 2.7% | [3] -2.3% | [4] -4.05% | [5] 5.75% | [6] -3.45%
